Records with an inconclusive call do not appear. Calls of active or inactive are those of the source. Calls come from the whole dose curve; as a rule, active = well fitted inhibition curve with a large enough effect; inconclusive = small, poorly fitted or top-dose-only effect; inactive = no such curve, though single readings can be large or run the other way.
experiment: Confirmation assay for measurement of the activity of small molecule inhibitors on Zika virus induced Caspase-3 activity in human astrocytes; conditions: ZIKV-induced caspase-3/7 luminescence, 6 h; series mostly up to 46.1 µM; activity, negative = inhibition: at the top concentration
Text: National Center for Advancing Translational Sciences [NCATS] Johns Hopkins University School of Medicine Florida State University Assay Overview: Increase in the Caspase-3 activity indicates an activation of apoptosis cell death pathway caused by Zika virus infection in certain types of neuronal cells including human neural progenitor cells (hNPCs), astrocytes, and astrocytoma cell line (SNB-19). This cell-based caspase-3 activity assay measures the increased caspase-3 activity in the human astrocytes after a 6-hour Zika virus infection with a luminescence readout. A decrease in the luminescence signal in this assay by small molecule treatment indicates an inhibitory effect of that small molecule on the Zika virus induced caspase-3 activity that may correlate with its effect on reduction of Zika virus caused cell death.
Assay Protocol Summary: The medium for astrocytes contains AM basal medium (ScienCell, Cat.# 1801), AGS (ScienCell, Cat.# 1801), 10% FBS, and 1% Pen/Strep. A Caspase-Glo 3/7 assay kit (catalog number G8092; Promega, Madison, WI) was used to detect caspase-3 activity induced by Zika virus infection in human cells. The reagent mixture was reconstituted as described in the protocol from the manufacturer. Polystyrene tissue culture treated and PDL coated white plates were obtained from Greiner Bio-One (Monroe, NC). Cells were seeded in 384- or 1536-well assay plates and cultured at 37 C with 5% CO2 for 16 to 20 hours. The typical cell seeding density in the 1536-well plate assay is 350 cells/well in 3 ul medium for astrocytes in tissue culture treated plates. Compounds were added to cells and incubated for one hour before addition of ZIKV solution to cells (2 FFU/cell). After incubation at 37 C with 5% CO2 for 6 hours, the reagent mixture of Caspase-Glo 3/7 assay kit was added to each well, followed by incubation at room temperature for 30 minutes. The luminescence intensity of the assay plates was measured using a ViewLux plate reader (PerkinElmer). Data were normalized by using the cell-containing wells without ZIKV as a negative control (0% induction of caspase 3/7 activity) and wells containing ZIKV infected cells (Caspase-3 activity induced) as a positive control (100% induction of caspase 3 activity). The percentage inhibitions of the increased Caspase-3 activity by small molecule inhibitors were then calculated.

SMILES	activity, negative = inhibition	Potency
CC(C)OC(=O)CCCC=CC[C@@H]1[C@H](C=C[C@@H](O)COc2cccc(C(F)(F)F)c2)[C@H](O)C[C@@H]1O	38.6% (inactive)	–
C[C@@H]1CCN(C(=O)CC#N)C[C@H]1N(C)c1ncnc2[nH]ccc12	-16.5% (inactive)	–
CS(=O)(=O)c1ccc(-c2cn3ccccc3n2)cc1	–	7.74 µM (active)
CC(C(=O)O)c1ccc(C(=O)c2ccccc2)s1 (stereo not given)	–	6.15 µM (active)
CC(C)Oc1ccc2c(=O)c(-c3ccccc3)coc2c1	–	10.9 µM (active)
O=c1cc(-c2ccccc2)oc2cc(O)c(O)c(O)c12	-14% (inactive)	–
O=C(/C=C/c1ccc(O)cc1)c1ccc(O)cc1O	–	2.75 µM (active)
COc1ccc(/C=C/C(=O)Nc2ccccc2C(=O)O)cc1OC	–	13.8 µM (active)
O=C(O)c1cccc(-c2noc(-c3ccccc3F)n2)c1	–	3.88 µM (active)
O=C(O)c1ccccc1Nc1cccc(C(F)(F)F)c1	–	6.9 µM (active)
CO[C@H]1C(=O)[C@]2(C)[C@@H](OC)C[C@H]3OC[C@@]3(OC(C)=O)[C@H]2[C@H](OC(=O)c2ccccc2)[C@]2(O)C[C@H](OC(=O)[C@H](O)[C@@H](NC(=O)OC(C)(C)C)c3ccccc3)C(C)=C1C2(C)C	-4.54% (inactive)	–
C[C@@H](O[C@H]1OCCN(Cc2n[nH]c(=O)[nH]2)[C@@H]1c1ccc(F)cc1)c1cc(C(F)(F)F)cc(C(F)(F)F)c1	123% (inactive)	–
O[C@@H](COc1cccc2ncccc12)CN1CCN(C2c3ccccc3[C@@H]3[C@H](c4ccccc42)C3(F)F)CC1 (stereo not given in full)	21.8% (inactive)	–
O=C(Nc1ccc([N+](=O)[O-])cc1Cl)c1cc(Cl)ccc1O	–	1.73 µM (active)
CN(C)c1ccc(/C=C2\C(=O)Nc3ccccc32)cc1	–	8.69 µM (active)
CCC(C(=O)O)c1ccc(N2Cc3ccccc3C2=O)cc1 (stereo not given)	–	6.9 µM (active)
CC[C@]1(O)C[C@H]2CN(CCc3c([nH]c4ccccc34)[C@@](C(=O)OC)(c3cc4c(cc3OC)N(C=O)[C@H]3[C@@](O)(C(=O)OC)[C@H](OC(C)=O)[C@]5(CC)C=CCN6CC[C@]43[C@@H]65)C2)C1	4.34% (inactive)	–
CCCC(=O)OC[C@@H](OC(=O)CCC)[C@@H](OC(=O)CCC)[C@H](Cn1c2nc(=O)[nH]c(=O)c-2nc2cc(C)c(C)cc21)OC(=O)CCC	-26.4% (inactive)	–
CC1(C)Cc2c(sc(NC(=S)NC(=O)c3ccccc3)c2C(=O)O)CO1	11.8% (inactive)	–
O=C(O)[C@H](CC(=O)N1C[C@@H]2CCCC[C@H]2C1)Cc1ccccc1	1.15% (inactive)	–

SMILES	activity, negative = inhibition	Potency
COc1ccc(CC2=NN3C([C@@H](CCc4ccccc4)[C@@H](C)O)=NC(C)C3C(=O)N2)cc1OC (stereo not given in full)	-7.76% (inactive)	–
CC(C)(C)OC(=O)CN(Cc1ccc(Cl)cc1)Cc1ccc([N+](=O)[O-])s1	-24.1% [at 88.3 µM] (inactive)	–
COc1ccc(-c2coc3cc(O)ccc3c2=O)cc1	–	15.5 µM (active)
c1ccc2[nH]c(-c3cscn3)nc2c1	–	9.75 µM (active)
CC(=Cc1ccccc1)C=C1SC(=S)N(CC(=O)O)C1=O	–	19.5 µM (active)
CC(=O)Nc1ccc([C@H](C)C(=O)Nc2ncc(C(C)C)s2)cc1	–	10.9 µM (active)
CC[C@@]1(O)C[C@H](O[C@H]2C[C@H](N(C)C)[C@H](O[C@H]3C[C@H](O)[C@H](O[C@H]4CCC(=O)[C@H](C)O4)[C@H](C)O3)[C@H](C)O2)c2c(cc3c(c2O)C(=O)c2c(O)cccc2C3=O)[C@@H]1C(=O)OC	10.1% (inactive)	–
CCN(CC)c1ccc(C(=C2C=CC(=[N+](CC)CC)C=C2)c2cc(S(=O)(=O)O)ccc2S(=O)(=O)[O-])cc1	–	7.74 µM (active)
COc1cccc(-c2ccc(NC(=O)C3=C(C(=O)O)CCC3)c(F)c2)c1	–	2.45 µM (active)
Oc1cc(O)cc(/C=C/c2ccc(O)c(O)c2)c1	–	6.9 µM (active)
N[C@H](CSC(c1ccccc1)(c1ccccc1)c1ccccc1)C(=O)O	17.5% (inactive)	–
O=S(=O)(O)c1ccc2nc(-c3ccccc3)[nH]c2c1	–	1.95 µM (active)
Cc1c(NC(=O)c2ccc(C(C)(C)C)cc2)cccc1-c1cn(C)c(=O)c(Nc2ccc(C(=O)N3CCOCC3)cc2)n1	-4.1% (inactive)	–
Nc1ccc(N=Nc2ccccc2)c(N)n1	–	15.5 µM (active)
CN1CC(=O)N2C(Cc3c([nH]c4ccccc34)[C@H]2c2ccc3c(c2)OCO3)C1=O (stereo not given in full)	9.65% (inactive)	–
CCCCCCOc1ccccc1C(N)=O	-10.9% (inactive)	–
O=C1C(Cl)=C(NCCN2CCOCC2)C(=O)c2ncccc21	–	6.15 µM (active)
O=C1NC(=O)C(=Cc2ccc(-c3ccc(F)cc3)o2)S1	–	12.3 µM (active)
CCCCCCCCCCCC(=O)[O][Sn]([CH2]CCC)([CH2]CCC)[O]C(=O)CCCCCCCCCCC	-15% (inactive)	–
CCCS(=O)c1ccc2nc(NC(=O)OC)[nH]c2c1 (stereo not given)	–	13.8 µM (active)
